112 molecules from PubChem BioAssay AID488890 (Southern Research Specialized Biocontainment Screening …, 2010) can be followed below.

Out of some 320,000 compounds screened, about 1,300 (0.41%) were called active. Not shown: some 3% with an inconclusive outcome. No rule for the calls is given here. The list is a sample of the results. Entries with a potency or affinity are not part of this list.

This assay can be described thus: growth inhibition of non-replicating M. tuberculosis (AID 488890).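 Also: plate controls were DMSO cells for no effect and high antibiotic wells for full effect.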 To be noted: Mycobacterium tuberculosis non-replicating, at 25 µM, stronger effect = higher value.
As for `C1=C(CCNCc2ccccc2)CCCC1`, the inhibition (as a rule, the relative decrease from the control value, in per cent) is -4.9%.

In the case of `Cc1cc(C(=O)N/N=C/c2cccs2)no1`, the inhibition came out at 33.9%.

As for `Cc1cc(C(=O)N/N=C/c2ccc[nH]2)no1`, the inhibition is 64.3%.

As to `O=C(NNc1ccc([N+](=O)[O-])cc1)c1ccco1`, the inhibition came to 69.6%.

On to `NS(=O)(=O)c1ccc(NNC(=O)c2ccccc2C(=O)O)cc1`, for which the inhibition is -12.1%.

As to `O=C(NC(NNc1ccc([N+](=O)[O-])cc1)(C(F)(F)F)C(F)(F)F)c1ccccc1Cl`, the inhibition worked out at 6.68%.

Consider `O=C(NNC(=O)C1CC1c1ccccc1)c1ccccc1[N+](=O)[O-]` (configuration not stated), for which the inhibition is -10.3%.

Regarding `O=C(O)c1ccccc1C(=O)NNc1ccc(Cl)cc1Cl`, the inhibition turned out to be 10.7%.

Take `O=C(NNC(=O)C1CC1c1ccccc1)c1cccc([N+](=O)[O-])c1` (configuration not stated): the inhibition was determined as 3.57%.

For the molecule `CN(c1ccccc1)S(=O)(=O)c1ccc(NC(=S)NC(=O)C2CC2)cc1`, the inhibition was -18.9%.

`COc1cc(OC)cc(C(=O)N2CCC(C(=O)c3ccc(F)cc3)CC2)c1`: the inhibition was 5.91%.

In the case of `CC(C)[C@@H](C(=O)NC1CC1)N1C(=O)N2CCc3c([nH]c4ccccc34)[C@@]2(C)C1=O`, the inhibition amounted to 21%.

Take `CC1CCC(NC(=O)CN2CCN(S(=O)(=O)c3cccs3)CC2)CC1` (configuration not stated): the inhibition was 1.37%.

`Cc1nc2c(-c3ccc(F)cc3)c(C)nn2c(N2CCOCC2)c1C`: the inhibition was 40.1%.

Take `O=C(O)CSc1nnc(-c2ccc(Cl)cc2Cl)n1Cc1ccccc1`: the inhibition was -8.24%.

As to `O=C(NC1CCCCC1)C(c1cccs1)N(C(=O)C(F)(F)F)c1ccccc1` (configuration not stated), the inhibition stood at 14.2%.

In the case of `Cc1cc(C(=O)NNC(=O)Nc2ccc(Cl)cc2)no1`, the inhibition is -6.49%.

Consider `Cc1cc(C(=O)NNc2ccc(F)cc2)no1`, for which the inhibition was found to be 57.1%.

For the molecule `Cc1ccc(C)c(C(=O)CCC(=O)Nc2ccc(F)cc2)c1`, the inhibition stood at 40%.

In the case of `CC(C)OCC(O)CS(=O)(=O)Cc1ccccc1` (configuration not stated), the inhibition is -5.18%.

As for `O=C(c1cccnc1)N1CCC(Oc2ccc(C(=O)N3CCCC(O)C3)cc2)CC1` (configuration not stated), the inhibition is -34.2%.

In the case of `CSc1cc(C)[nH]c(=O)n1`, the inhibition was -1.97%.

Regarding `CSc1nc(Cl)cc(=O)[nH]1`, the inhibition is 6.5%.

Turning to `O=C(NCC(c1ccco1)N1CCc2ccccc21)c1ccccc1Br` (configuration not stated), the inhibition was 11.1%.

Consider `CC(=O)NCCc1nc2ccccc2n1Cc1ccc(Cl)cc1`, for which the inhibition worked out at 0.72%.

As for `O=C(Nc1nc2ccccc2n1Cc1ccc(Cl)cc1)c1ccco1`, the inhibition is -7.17%.

For `CC(=O)NCCCc1nc2ccccc2n1Cc1ccc(C)cc1`, the inhibition amounted to 1.78%.

`Cc1ccc(Cn2c(NS(=O)(=O)c3ccccc3)nc3ccccc32)cc1`: the inhibition is -3.28%.

As to `CC(=O)Nc1ccc(-c2nc3cc(Cl)ccc3o2)cc1`, the inhibition came to 49.8%.

Consider `CC/C(=N\NC(N)=O)c1c(O)[nH]c(=O)[nH]c1=O`, for which the inhibition was -25.7%.

For the molecule `C/C(Cn1nnc([N+](=O)[O-])n1)=N\NC(=O)c1ccc(O)cc1`, the inhibition worked out at 54.4%.

`C/C(Cn1nnc([N+](=O)[O-])n1)=N\NC(=O)c1ccc(C)cc1`: the inhibition amounted to 55.5%.

On to `Cc1nc2c(sc3nc4c(cc32)COC(C)(C)C4)c(=O)n1Cc1ccccc1`, for which the inhibition stood at 8.21%.

With `CCNC(=O)OCC12CC3CC(CC(C3)C1)C2`, the inhibition amounted to 77%.

On to `CCCNC(=O)OCCC12CC3CC(CC(C3)C1)C2`, for which the inhibition was 69.4%.

Consider `COc1ccc(Cl)c2sc(N(CCN(C)C)C(=O)CCS(=O)(=O)c3ccc(C)cc3)nc12`, for which the inhibition amounted to 26.4%.

`O=C(NCC1CCCN(C(=O)c2cccnc2)C1)c1ccc(-c2ccccc2)cc1` (configuration not stated): the inhibition is -2.83%.

Turning to `O=C(O)c1ccc(Nc2ncc([N+](=O)[O-])cc2[N+](=O)[O-])cc1`, the inhibition was found to be 5.68%.

`O=[N+]([O-])c1ccc(Nc2ccc(Cl)cc2)nc1`: the inhibition amounted to 16.9%.

Consider `COc1ccc(CCNC(=O)c2ccc(S(=O)(=O)N(C)c3ccccc3)cc2)cc1OC`, for which the inhibition is -1.9%.

Regarding `O=C(CC1CCCC1)Nc1cc(C(F)(F)F)ccc1-n1cncn1`, the inhibition was 12.3%.

Consider `c1ccc(Nc2ccccn2)nc1`, for which the inhibition stood at 3.72%.

Consider `c1ccc(Nc2ccccc2Nc2ccccn2)nc1`, for which the inhibition came to 0.46%.

On to `COc1cc(NC(=O)c2ccc([N+](=O)[O-])o2)ccc1NC(=O)c1ccco1`, for which the inhibition stood at 66.5%.

As to `Cc1cccc(NC(=O)COC(=O)c2ccc([N+](=O)[O-])o2)c1C`, the inhibition worked out at 61.9%.

Regarding `Cc1cccc(NC(=O)c2ccco2)c1C`, the inhibition is -14.2%.

As to `COc1ccccc1NC(=O)c1ccc(-c2ccccc2[N+](=O)[O-])o1`, the inhibition was determined as 25%.

Consider `Cc1ccc(CNC(=O)c2ccc(Br)o2)cc1`, for which the inhibition amounted to 71.9%.

In the case of `O=C(NCc1cccnc1)c1ccc([N+](=O)[O-])o1`, the inhibition stood at 62.8%.

`Cc1ccccc1Cn1nnc(C(=O)Nc2cccc(C)c2C)c1N`: the inhibition turned out to be 26%.

`Cc1cccc(NC(=O)c2cccc(Cn3cc(Br)c([N+](=O)[O-])n3)c2)c1C`: the inhibition was -0.16%.

For the molecule `O=C(NCc1ccccc1)c1cc[n+](Cc2ccccc2)cc1`, the inhibition was -1.18%.

On to `Cc1ccc(C(C)(C)NC(=O)C2CCC(=O)N(C3CCCCCC3)C2)cc1` (configuration not stated), for which the inhibition amounted to 8.48%.

Take `Cc1ccccc1CC(=O)N1CCN(S(=O)(=O)c2cccs2)CC1`: the inhibition is -18.2%.

For `O=C(Cc1ccccc1)NC(c1ccco1)c1c(O)ccc2ccccc12` (configuration not stated), the inhibition came out at 11.6%.

For `O=C(NCc1ccccc1)C1=C[C@@H](c2csc3ccccc23)C[C@@H](OCCCCO)O1`, the inhibition is -6.19%.

In the case of `NC(=O)c1cc(S(=O)(=O)N2CC=C(c3ccccc3)CC2)cs1`, the inhibition was -1.59%.

Consider `N#CCc1ccc(NC(=O)CSc2nnc(C3CC3)n2C2CC2)cc1`, for which the inhibition is -7.07%.

Regarding `CC(=O)OCC(=O)Nc1ccc(SC(F)F)cc1`, the inhibition is -17.3%.

On to `COc1ccc(CNC(=O)N2CCN(c3cccc(C)c3C)CC2)cc1OC`, for which the inhibition worked out at 47.1%.

Take `Cc1ccc2nc(-c3ccncc3)cc(C(=O)N3CCC4(CC3)OCCO4)c2c1`: the inhibition turned out to be 8.38%.

As to `O=C(CSc1ncn(-c2ccccc2)n1)Nc1nccs1`, the inhibition was determined as 12.5%.

In the case of `Cc1cc(OC2CCCCC2)nc(-c2ccccc2O)n1`, the inhibition is 0.01%.

Take `C=C1CCC[C@]2(C)C[C@H]3OC(=O)C(CNC(CC)CO)[C@H]3CC12` (some centres not stated): the inhibition amounted to 34.3%.

As to `O=C(Nc1nccs1)c1ccc(N2C(=O)C3CCCCC3C2=O)cc1` (configuration not stated), the inhibition stood at 6.17%.

Take `Cc1ccc(C(=O)Nc2cccc3ccccc23)o1`: the inhibition came out at 26.4%.

In the case of `O=C(COC(=O)c1ccc([N+](=O)[O-])o1)Nc1cccc2ccccc12`, the inhibition is 71.3%.

As to `O=C(NC12CC3CC(CC(C3)C1)C2)c1ccc([N+](=O)[O-])cc1`, the inhibition was determined as 74.3%.

Take `Cc1c([N+](=O)[O-])cc(C(=O)Nc2ccc(Cc3ccncc3)cc2)cc1[N+](=O)[O-]`: the inhibition was 59.9%.

As for `Cc1cc(C)nc(NC(=O)c2ccc([N+](=O)[O-])o2)n1`, the inhibition is 70.5%.

Take `O=C(Nc1cccc(NC(=O)c2ccccc2Cl)c1)c1ccc([N+](=O)[O-])o1`: the inhibition came to 8.06%.

Take `O=C(NC12CC3CC(CC(C3)C1)C2)c1ccc(-c2ccc(Cl)cc2)o1`: the inhibition stood at 64.3%.

Regarding `O=C(Nc1ccc(Cc2ccncc2)cc1)c1ccc(Br)o1`, the inhibition is -2.73%.

In the case of `O=C(NCCCN1CCN(CCCNC(=O)c2cccc(Cl)c2)CC1)c1cccc(Cl)c1`, the inhibition was found to be 43.3%.

Take `CCOc1ccc(NC(=O)CN(C)C(=O)c2ccc(C)o2)cc1OCC`: the inhibition is -1.16%.

In the case of `Cc1ccc(-c2cc(C(=O)Nc3cccnc3)[nH]n2)c(O)c1C`, the inhibition turned out to be 3.48%.

Turning to `CC(C)NC(=O)CCn1nc(-c2ccc(Cl)cc2)c2ccccc2c1=O`, the inhibition is 10%.

Regarding `FC(F)(F)c1cc(-c2ccco2)nc(N2CCN(c3ccccc3)CC2)n1`, the inhibition was -1.1%.

On to `O=C(CCNC(=O)c1ccc(Br)cc1)NCc1ccco1`, for which the inhibition turned out to be 6.14%.

Take `CC(=O)c1cccc(S(=O)(=O)NCCC(=O)O)c1`: the inhibition was -0.2%.

On to `Cc1cc(C)c2nc(NC(=O)c3ccc([N+](=O)[O-])o3)sc2c1`, for which the inhibition was found to be 62.3%.

Take `CN1CCN(c2ccccc2NC(=O)c2ccc([N+](=O)[O-])o2)CC1`: the inhibition worked out at 44.3%.

Turning to `O=C(Nc1ccccc1N1CCOCC1)c1ccc([N+](=O)[O-])o1`, the inhibition was found to be 67.3%.

With `NS(=O)(=O)c1ccc(O)c(NC(=O)c2ccc([N+](=O)[O-])o2)c1`, the inhibition amounted to 76.7%.

In the case of `CCn1ncc(Br)c1C(=O)Nc1cc(C)cc(C)c1`, the inhibition was -11%.

Regarding `C=C1CCC2[C@](C)(CO)[C@H](O)CC[C@@]2(C)[C@@H]1/C=C/C1=CCOC1=O` (some centres not stated), the inhibition was -9.71%.

As for `CC(C)c1ccc(C(C(=O)NC2CCCC2)N(C(=O)CNC(=O)c2ccco2)c2cccnc2)cc1` (configuration not stated), the inhibition was -5.98%.

In the case of `O=C(NS(=O)(=O)Nc1ccccc1)C1=C(N2CCCC2)COC1=O`, the inhibition stood at 12.7%.

For the molecule `CCOC(=O)N1CCN(C(=O)CSc2nc3c([nH]c4ccccc43)c(=O)n2CCOC)CC1`, the inhibition was -12.8%.

For the molecule `COC(=O)c1nn(-c2cccc(C)c2)c2nnc(Cc3ccc(C)cc3)c(=O)n12`, the inhibition is -0.72%.

Take `COc1ccc(NC(=O)N2CCCC2C(=O)NC2CCCC2)cc1` (configuration not stated): the inhibition is -20.1%.

`COc1ccccc1N1CCN(C(=O)C2CC=CCC2C(=O)O)CC1` (configuration not stated): the inhibition is -0.47%.

As to `COc1cccc2c1OCC(C(=O)O)C2` (configuration not stated), the inhibition is -4.89%.

`CCOC(=O)C1CCN(C(=O)c2ccc3c(=O)n4c(nc3c2)CCCCC4)CC1`: the inhibition is -14.7%.

Take `Cn1nc(-c2ccccc2)c(/C=N/O)c1Cl`: the inhibition is -12.1%.

For `O=Nc1c(-c2ccccc2)[nH]n(-c2ccccc2)c1=O`, the inhibition worked out at 63%.

Take `Cc1sc2ncnc(N3CCCCC3C)c2c1C` (configuration not stated): the inhibition was found to be 32.6%.

`CCOc1ccc(S(=O)(=O)N2CCCC(C(=O)NCc3ccccc3)C2)cc1` (configuration not stated): the inhibition is -11.6%.

For `CN(C)C=NC(=O)c1cn(-c2ccc(F)cc2)c(=O)c2ccccc12`, the inhibition was -9.03%.

Consider `O=C(N/N=C/C=C/c1ccccc1)c1cnccn1`, for which the inhibition came out at 15.9%.

Take `O=C(N/N=C/C=C/c1ccco1)c1cnccn1`: the inhibition was -12.5%.

`COc1ccccc1/C=C/C=N/NC(=O)c1cnccn1`: the inhibition amounted to 5.21%.

As to `COc1ccccc1/C=C/C=N/NC(=O)c1ccccn1`, the inhibition amounted to 70.9%.

Consider `O=C(N/N=C/C=C/c1ccccc1[N+](=O)[O-])c1cccnc1`, for which the inhibition was -8%.

As to `O=C(N/N=C/C=C\c1ccccc1)c1cnccn1`, the inhibition is 11.4%.

For `O=C(N/N=C/C=C\c1ccccc1[N+](=O)[O-])c1cccnc1`, the inhibition is -10.7%.

As for `O=C(N/N=C/c1ccco1)c1ccncc1`, the inhibition worked out at 54.4%.

For `COc1ccc(CNC(=O)c2ccc[nH]2)cc1`, the inhibition stood at 34.3%.

`CC(=O)N1CCN(c2ccc(NC(=O)c3ccc4c(c3)OCCO4)cc2Cl)CC1`: the inhibition was found to be 27.7%.

On to `Cc1cccc(OCC(=O)OC(C)C(=O)Nc2ccc(S(=O)(=O)N3CCCCC3)cc2)c1` (configuration not stated), for which the inhibition was determined as 17.6%.

For the molecule `C=C(C)CSc1nnc(-c2cc(OC)c(OC)c(OC)c2)n1N`, the inhibition is -11%.

For `COc1ccc(C2=NN(C(=O)CN3CCCC3)C(c3ccc(OC)cc3)C2)cc1` (configuration not stated), the inhibition is -5.46%.
